Rows were chosen to be rich in hits. Some 10% of all compounds tested hit in one or more screens of this group.
HPGD inh = blocks human HPGD enzyme activity; 150,000 tested, 4.3% active; purified HPGD, NADH fluorescence kinetic, PGE2 substrate; Potency, µM, hits mostly inhibitors
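NADH formation kinetics: reaction with 30 uM PGE2 and 1 mM NAD+ (final), 20 nM enzyme, Tris-HCl pH 8 with Tween 20, after 15 min compound preincubation at room temperature. Fluorescence change, last versus first of five reads.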
ALDH1A1 block = inhibitors of human aldehyde dehydrogenase 1A1; P00352; Potency, µM (top dose mostly 75.3 µM), most hits filed as inhibitors; AID 1030; 220,000 tested, 7.3% active; Purified ALDH1A1, NADH fluorescence, propionaldehyde substrate
ALOX12 inhib = inhibitors of human 12-lipoxygenase (ALOX12). purified 12-hLO, xylenol orange hydroperoxide absorbance. Potency, µM (series often up to 57.1 µM), most hits filed as inhibitors. P18054. 150,000 tested, 0.12% active. AID 1452; active = well fitted inhibition curve with a large enough effect; inconclusive = small, poorly fitted or top-dose-only effect; also: nearly all actives have a fitted effect of over 55% in size
Target sequence (P18054 whole entry, looked up): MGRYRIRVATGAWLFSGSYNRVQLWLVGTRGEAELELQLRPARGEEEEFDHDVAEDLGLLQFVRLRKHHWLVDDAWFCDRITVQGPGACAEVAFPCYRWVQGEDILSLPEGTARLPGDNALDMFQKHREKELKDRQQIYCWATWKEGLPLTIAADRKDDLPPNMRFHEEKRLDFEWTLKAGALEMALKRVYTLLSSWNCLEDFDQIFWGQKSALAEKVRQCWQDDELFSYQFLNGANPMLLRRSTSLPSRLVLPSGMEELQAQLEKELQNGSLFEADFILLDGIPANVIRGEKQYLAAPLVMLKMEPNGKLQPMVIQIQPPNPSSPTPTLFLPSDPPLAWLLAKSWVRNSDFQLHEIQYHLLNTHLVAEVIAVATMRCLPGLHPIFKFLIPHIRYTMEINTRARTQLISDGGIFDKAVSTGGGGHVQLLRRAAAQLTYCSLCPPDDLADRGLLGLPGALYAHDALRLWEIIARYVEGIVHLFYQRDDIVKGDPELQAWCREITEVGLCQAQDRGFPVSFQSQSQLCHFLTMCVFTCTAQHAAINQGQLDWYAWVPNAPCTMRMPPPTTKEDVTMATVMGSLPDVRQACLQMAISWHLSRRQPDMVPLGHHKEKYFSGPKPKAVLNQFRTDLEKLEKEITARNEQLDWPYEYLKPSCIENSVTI
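Hydroperoxide formation by human 12-lipoxygenase from 40 uM arachidonic acid was followed colorimetrically via ferric-xylenol orange complex, using the 573/405 nm absorbance ratio. Enzyme concentration was 150 nM, with 30 min reaction at room temperature.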
PNC inhibitor = inhibitors of perinucleolar compartment assembly | activity change (PNC), negative = inhibition, % at 10 µM | PC3M PTB-GFP, PNC prevalence imaging, 16 h; active compounds read low | 140,000 tested, 3.1% active;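 active = readout at or below -70, meaning at least 70% loss of cells showing the perinucleolar compartment, a nuclear body marking cancer cells; inconclusive = readout between -30 and a set limit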
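Compounds are pinned in duplicate onto adhered PC3M cells stably expressing GFP-tagged PTB and incubated 16 h at 37 C. Cells are then fixed, nuclei stained with Hoechst, and PNC-positive cells counted.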
LMNA splice mod = LMNA splicing modulation. HeLa LMNA splicing GFP/RFP minigene ratio, 48 h. Potency, µM (series often up to 46.1 µM), hits mostly inhibitors. 200,000 tested, 0.01% active; active = well fitted inhibition curve with a large enough effect in the signal ratio, with a control signal flat, not every such curve was filed as active; inconclusive = small, poorly fitted or top-dose-only effect, or effect the other way, or a change in a side signal; the % refers to the signal ratio
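Read-out is the ratio of GFP to DsRed2 object intensity, acquired by 488 nm laser-scanning cytometry on HeLa lamin A-EGFP minigene reporter cells. Compound incubation 48 hrs at 37 °C in Opti-MEM with 2% FBS; DMSO 0.5% final.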
A number is an active result; n = inactive; u = inconclusive; x = no result given; [ ] = remark or other dose. Unless noted, calls follow the shape of the dose curve; as a rule, active = well fitted inhibition curve with a large enough effect (not every such curve was filed as active); inconclusive = small, poorly fitted or top-dose-only effect, or another doubt; inactive = no such curve, though single readings can be large or run the other way.

SMILES	HPGD inh	ALDH1A1 block	ALOX12 inhib	PNC inhibitor	LMNA splice mod
CSc1ccc(/C=N/Nc2nc(C)cc(=O)[nH]2)cc1	x	n	x	x	n
O=C(c1cnccn1)N1CCC2(CC1)CN(c1cccc(-c3ccccc3)c1)C2	n	n	n	x	x
COC(=O)CSC1=C(C#N)C(c2ccccc2)CC(=O)N1 (stereo unspecified)	n	15.8µM	n	n	n
Cc1ccc(-n2c(=O)c3sccc3n(Cc3cc(=O)n4cc(Cl)ccc4n3)c2=O)cc1F	u	n	n	-83	n
O=C(c1cccnc1)N(Cc1ccccc1)c1ccccc1	n	n	n	n	n
CCCCn1cnc2c(sc3nc4c(cc32)CSC(C)(C)C4)c1=O	n	1.1µM	n	n	n
O=C(CCl)Nc1ccccc1Sc1ccccc1	n	3.98µM	n	u	n
COc1ccc(-n2nc3c(c2NC(=O)c2ccc(S(=O)(=O)N4CCOCC4)cc2)CS(=O)C3)cc1 (stereo unspecified)	x	2.5µM	x	x	n[9.22 µM]
CCOC(=O)c1cc(C)sc1NC(=O)CCC(=O)O	n	n	n	n	n
O=C(COC(=O)CCN1C(=O)c2ccccc2C1=O)Nc1ccc(S(=O)(=O)N2CCCC2)cc1	n	5.01µM	n	n	n
COc1ccc(Cl)cc1NC(=O)CN1CCCC1	x	10µM	x	x	u
COc1ccc(/C=C/C(=O)Nc2ccc(OC)nc2)cc1	n	n	n	n	u
CC(C)C1CCC(C(=O)NC(Cc2ccccc2)C(=O)O)CC1 (stereo unspecified)	n	n	n	x	u
CNC(=O)CSCc1c(F)cccc1Cl	n	n	n	n	n
CCCCOc1ccc(C(=O)N2CCCC2)cc1	2.2µM	u	n	n	n
Cc1ccc(NC(=O)CN2C(=O)N/C(=C/c3cccn3-c3ccc(C(=O)O)cc3)C2=O)cc1	25µM	n	n	n	n
CN(C)c1ccc(-c2nc(N3CCNCC3)c3ccccc3n2)cc1	n	n	n	x	u
Cc1ccc(N2C(=O)C3C4C=CC(CNC(=S)Nc5ccc(Cl)cc5)(O4)C3C2=O)cc1 (stereo unspecified)	u	0.32µM	u	u	u
COc1ccccc1OCc1nc2ccccc2n1Cc1ccccc1	x	x	x	x	n
COC(=O)[C@@H]1CC[C@H](C)[C@@H](c2ccc(C)cc2)N1C(=O)c1ccc(/C=N\O[C@@H](C)c2cn([C@H]3COC[C@H]3O)nn2)cc1	x	n[13.5 µM]	x	x	x
CCOc1ccc(CNc2ccc(N3CCCC3)cc2)cc1	n	7.94µM	n	n	n
COCCNC(=O)c1sc2nc3n(c(=O)c2c1C)CCC3	x	x	x	x	n
CCCCCCNc1nc(-c2ccc(OC)cc2)c(CCC(=O)O)s1	u	22µM	n	n	n
CCOc1ccc(C2Nc3cccc4cccc(c34)N2)cc1OC	n	u	u	n	n
COc1ccc(OC)c2c(=S)c3ccccc3[nH]c12	5µM	1.6µM	25µM	x	x
SMILES	HPGD inh	ALDH1A1 block	ALOX12 inhib	PNC inhibitor	LMNA splice mod
Cc1cc(C2=NNC(=NC3CC3)SC2)c(C)n1-c1ccccc1	n	3.5µM	n	n	u
CCN(C(=S)Nc1cccnc1)c1ccccc1	x	n	x	x	x
CC1(C)Cc2ccccc2-c2nnnn21	n	11.2µM	n	u	n
Cc1ccc(Nc2c(-c3ccc(N4CCOCC4)cc3)nc3ncccn23)cc1C	n	n	n	-102	n
COc1ccc(NC(=O)c2sc3nc(Cc4ccccc4)cc(C(F)(F)F)c3c2N)cc1OC	n	n	n	n	u
CCn1c(SCC(=O)C(C)(C)C)nnc1-c1ccccn1	n	7.08µM	n	n	n
CCOc1ccc(C2c3c(oc4cc(C)c(C)cc4c3=O)C(=O)N2CCCN2CCOCC2)cc1 (stereo unspecified)	n	7.94µM	n	n	n
CC(C)Oc1ccc(OCCCN2CCCCCC2)cc1	n	n	n	n	n
CCCCCCC#CC1C=CC(OC(=O)OCC)C(COC(=O)OCC)O1 (stereo unspecified)	x	4µM	x	x	x
Cc1ccc(NC(=O)CN2C(=O)CCc3cc(S(=O)(=O)N4CCCCC4)ccc32)cc1N(C)C	x	x	x	x	n
CN(C)c1ccc(C(C#N)c2ccccc2)nn1 (stereo unspecified)	x	10µM	x	x	x
CCC/C=C(\CCC)C(NS(=O)(=O)c1ccc(C(F)(F)F)cc1)c1ccc(-c2ccccc2)cc1 (stereo unspecified)	n	22µM	n	x	x
CC(C)c1ccc(N2C(=O)CC(Sc3ncn[nH]3)C2=O)cc1 (stereo unspecified)	15.8µM	0.126µM	n	n	n
C/C(=N\Nc1ccc(Cl)cc1)c1c(O)cc(C)oc1=O	x	7.94µM	x	x	u
CCOc1ccccc1Nc1ccc(C(=O)O)cc1NC(C)=O	22µM	u	n	n	n

Screening data from PubChem BioAssay.
